SMILES strings stand for the structures. Counter-ions that a name gives are not always drawn.

The assay concerns Danio rerio Tg(wt1b:EGFP) embryo, pronephros. Nature of the assay: fraction of imaged embryos annotated as normal kidney; higher = less nephrotoxic; extreme values may be limits of the assay. As to conditions: 25 µM; exposure: 24-48 hpf. A digest of the protocol: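 Zebrafish embryos carrying Tg(wt1b:EGFP) were dechorionated and exposed to 25 μM compound (0.5% DMSO) between 24 and 48 hpf at 28.5°C. Their pronephroi were imaged by widefield fluorescence, and each embryo was classed by hand from maximum projections. The measure is the fraction of embryos per treatment falling in the normal-kidney category.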
In the case of `CN(C)CCOC(c1ccc(Cl)cc1)c1ccccn1` (stereo not given) [Carbinoxamine maleate salt], the “fraction of imaged embryos annotated as normal kidney” value (from here on “fraction of imaged embryos annotated”) was 0.9.
The figure for `CCOC(=O)C1=C(C)NC(C)=C(C(=O)OC)C1c1cccc(Cl)c1Cl` (stereo not given) [Felodipine] is 0; for `Cc1cc(/C=C/c2ccc3cc(N(C)C)ccc3[n+]2C)c(C)n1-c1ccccc1` [Pyrvinium pamoate] it is 0.833; for `CC(=O)OCC(=O)[C@@]12N=C(C)O[C@@H]1C[C@H]1[C@@H]3CCC4=CC(=O)C=C[C@]4(C)[C@H]3[C@@H](O)C[C@@]12C` [Deflazacort] it is 0.25.
For the molecule `COc1ccc(OC)c(C(O)CNC(=O)CN)c1` (stereo not given) [Midodrine hydrochloride], the “fraction of imaged embryos annotated” value amounted to 0.833.
Next, `C[C@@H]1C[C@H]2[C@@H]3C[C@H](F)C4=CC(=O)C=C[C@]4(C)[C@@]3(F)[C@@H](O)C[C@]2(C)[C@@]1(O)C(=O)CO` [Flumethasone]: 0.417; `N/C(=N\C(=O)c1nc(Cl)c(N)nc1N)NCc1ccccc1` [Benzamil hydrochloride]: 0.917; `C[C@H]1O[C@@H](O[C@H]2[C@@H](O)C[C@H](O[C@H]3[C@@H](O)C[C@H](O[C@H]4CC[C@@]5(C)[C@H](CC[C@@H]6[C@@H]5C[C@@H](O)[C@]5(C)[C@@H](C7=CC(=O)OC7)CC[C@]65O)C4)O[C@@H]3C)O[C@@H]2C)C[C@H](O)[C@@H]1O` [Digoxin]: 0.75.
On to `NC(Cc1cc(I)c(Oc2cc(I)c(O)c(I)c2)c(I)c1)C(=O)O` (stereo not given) [Thyroxine (L)], for which the “fraction of imaged embryos annotated” value came out at 0.75.
Next, `CN(C)CCC=C1c2ccccc2C=Cc2ccccc21` [Cyclobenzaprine hydrochloride]: 0.833; `CCCCOC(=O)c1ccc(O)cc1` [Butylparaben]: 0.5; `COCC(=O)Nc1c(I)c(C(=O)NCC(O)CO)c(I)c(C(=O)N(C)CC(O)CO)c1I` (stereo not given) [Iopromide]: 0.917.
Take `O=c1cc(-c2ccc(O)c(O)c2)oc2cc(O)cc(O)c12` [Luteolin]: the “fraction of imaged embryos annotated” value worked out at 0.917.
The figure for `CCc1cccc(CC)c1NC(=O)CN(CC(=O)O)CC(=O)O` [Etifenin] is 0.667; for `CC(=O)/N=c1/sc(S(N)(=O)=O)nn1C` [Methazolamide] it is 0.636; for `Cc1cnc(C(=O)O)c[n+]1[O-]` [Acipimox] it is 1.
On to `CN(CCOc1ccc(CC2SC(=O)NC2=O)cc1)c1ccccn1` (stereo not given) [Rosiglitazone Hydrochloride], for which the “fraction of imaged embryos annotated” value came to 0.833.
For the molecule `CS(=O)(=O)c1ccc(C2=C(c3ccccc3)C(=O)OC2)cc1` [Rofecoxib], the “fraction of imaged embryos annotated” value is 1.
The figure for `CCN1CCC[C@H]1CNC(=O)c1c(O)c(Cl)cc(Cl)c1OC` [Raclopride] is 0.917; for `NCCC[C@H](N)CC(=O)N[C@H]1CNC(=O)[C@H]([C@H]2C[C@H](O)NC(N)=N2)NC(=O)/C(=C/NC(N)=O)NC(=O)[C@H](CO)NC(=O)[C@H](CO)NC1=O` [Viomycin sulfate] it is 0.833; for `Cc1cccc(C)c1NC(=O)CN1CCN(CCCC(c2ccc(F)cc2)c2ccc(F)cc2)CC1` [Lidoflazine] it is 0.167.
The figure for `CCN(CC)CCOC(=O)c1ccc(N)cc1` [Procaine hydrochloride] is 0.667; for `CCOC(=O)Nc1ccc2c(c1)N(C(=O)CCN1CCOCC1)c1ccccc1S2` [Moricizine hydrochloride] it is 0.833; for `C[C@H](Cc1cc2c(c(C(N)=O)c1)N(CCCO)CC2)NCCOc1ccccc1OCC(F)(F)F` [Silodosin] it is 0.917.
Consider `COc1ncnc(NS(=O)(=O)c2ccc(N)cc2)c1OC` [Sulfadoxine], for which the “fraction of imaged embryos annotated” value is 0.833.
The figure for `CCC(=O)[C@@]1(C)[C@H](C)C[C@H]2[C@@H]3CCC4=CC(=O)C=C[C@]4(C)[C@H]3[C@@H](O)C[C@@]21C` [Rimexolone] is 0.333.
For the molecule `COC(=O)Nc1nc2cc([S+]([O-])c3ccccc3)ccc2[nH]1` (stereo not given) [Oxfendazol], the “fraction of imaged embryos annotated” value stood at 0.833.
For `Cc1oncc1C(=O)Nc1ccc(C(F)(F)F)cc1` [Leflunomide], the “fraction of imaged embryos annotated” value amounted to 0.167.
The figure for `Clc1ccc(C(Cn2ccnc2)OCc2c(Cl)cccc2Cl)c(Cl)c1` (stereo not given) [Isoconazole] is 0.167; for `Cc1cn([C@H]2C[C@H](N=[N+]=[N-])[C@@H](CO)O2)c(=O)[nH]c1=O` [Zidovudine, AZT] it is 1.
With `CN1C(C)(C)CCCC1(C)C` [Pempidine tartrate], the “fraction of imaged embryos annotated” value was 0.833.
The figure for `CN(C)CCN(Cc1cccs1)c1ccccn1` [Methapyrilene hydrochloride] is 0.917.
On to `O=C(c1ccc(OCCN2CCCCC2)cc1)c1c(-c2ccc(O)cc2)sc2cc(O)ccc12` [Raloxifene hydrochloride], for which the “fraction of imaged embryos annotated” value was determined as 0.917.
Regarding `CCCN(CCC)C(=O)C(CCC(=O)O)NC(=O)c1ccccc1` (stereo not given) [Proglumide], the “fraction of imaged embryos annotated” value came out at 0.917.
The figure for `NC(=O)c1cc[n+](CC2=C(C(=O)[O-])N3C(=O)[C@@H](NC(=O)[C@@H](c4ccccc4)S(=O)(=O)O)[C@H]3SC2)cc1` [Cefsulodin sodium salt] is 0.833.
Next, `O=C(NCCNCC(O)COc1ccc(O)cc1)N1CCOCC1` (stereo not given) [Xamoterol hemifumarate]: 1; `CC(N/C(=N\C#N)Nc1ccncc1)C(C)(C)C` (stereo not given) [Pinacidil]: 0.727.
The figure for `CN(C)CCN(Cc1ccc(Cl)cc1)c1ccccn1` [Chloropyramine hydrochloride] is 0.917; for `CN(C)[C@@H]1C(O)=C(C(N)=O)C(=O)[C@@]2(O)C(O)=C3C(=O)c4c(O)ccc(Cl)c4[C@@H](O)[C@H]3C[C@@H]12` [Demeclocycline hydrochloride] it is 0.5.
Consider `NS(=O)(=O)c1cc(C(=O)O)c(NCc2ccco2)cc1Cl` [Furosemide], for which the “fraction of imaged embryos annotated” value was found to be 0.818.

Source of the values: the supplement of paper PMC7366291.
